The test system of test [1] is Plasmodium falciparum Sir2 (PF13_0152, Sir2A). The test can be described thus: pfSir2 binders on small-molecule microarrays, primary screen, biochemical, small-molecule microarray, 635 nm fluorescence (AID 1098).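 Also: score merges spot fluorescence intensity with its signal-to-noise ratio.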 To be noted: small-molecule microarray binding, fluorescence 635 nm; higher = more signal.
Test [2] in a line: small-molecule microarray binders of probe aDKK1, primary screen, biochemical, biotinylated probe, 635/667 nm fluorescence (AID 1099).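 Also: score merges 667nm spot fluorescence with signal to noise across triplicate slides.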 To be noted: higher = more signal.
A short description of test [3]: small-molecule microarray binders of probe aCHRDL2, primary screen, biochemical, biotinylated probe, 635/667 nm fluorescence (AID 1100). The note with it: higher = more signal.
A short description of test [4]: splicing luciferase reporter signal modulators, primary screen, spliceosome inhibition project, cell-based, HEK293, splice +/- reporter (AID 1101).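 Also: HEK293 cells carrying a splicing-competent luciferase reporter gene; test concentration not given here.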 The note with it: luminescence, 24 h, higher = more signal, called active from +8 up or from −8 down.
The target of test [5] is Fibroblast growth factor 10 (Homo sapiens) (UniProt O15520). The experiment in a line: FGF10 binders on small-molecule microarrays, primary screen, biochemical, small-molecule microarray, 635 nm fluorescence (AID 1102). The note with it: FGF10 binding, fluorescence 635 nm, higher = more signal.
Test [6] relates to glycogen synthase kinase-3 (GSK3A per assay name; protocol says GSK3B). The test can be described thus: GSK3 binders on small-molecule microarrays, primary screen, biochemical, small-molecule microarray, 635 nm fluorescence, GSK3A (AID 1103). Also: the record names both GSK3A and GSK3B. To be noted: small-molecule microarray binding, fluorescence 635 nm; higher = more signal.
In test [7] the target is Epidermal growth factor receptor (Homo sapiens) (UniProt P00533). The experiment in a line: EGFR binders on small-molecule microarrays, primary screen, biochemical, small-molecule microarray, 635 nm fluorescence (AID 1104).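 Also: score merges 667 nm emission intensity with spot signal to noise over triplicate slides.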 The note with it: EGFR binding, higher = more signal.
In test [8] the target is Follistatin-related protein 3 (Homo sapiens) (UniProt O95633). The experiment in a line: FSTL3 binders on small-molecule microarrays, primary screen, biochemical, small-molecule microarray, 635 nm fluorescence (AID 1105).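 Also: score merges emission near 667 nm and signal to noise per printed spot across three slides.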 The note with it: FSTL3 binding, higher = more signal.
Test [9] addresses Dickkopf-related protein 1 (Homo sapiens) (UniProt O94907). The test can be described thus: DKK1 binders on small-molecule microarrays, primary screen, biochemical, small-molecule microarray, 635 nm fluorescence scan (AID 1106).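 Also: score merges emission near 667 nm with signal to noise over three replicate slides.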 The note with it: DKK1 binding, higher = more signal.
The subject of test [10] is Inhibin beta A chain (activin A). The test can be described thus: INHBA (activin A) binders on microarrays, primary screen, biochemical, small-molecule microarray, 635 nm fluorescence scan (AID 1107).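 Also: mouse activin A protein probed at 4.33 µg/mL on printed slides; score merges bound-protein fluorescence near 667 nm with spot signal-to-noise.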 To be noted: small-molecule microarray binding, higher = more signal.
Test [11] deals with Human papillomavirus type 1a protein E7 (residues 44-93). The test can be described thus: HPV1a E7 fragment binders on microarrays, primary screen, biochemical, small-molecule microarray, residues 44-93, 635 nm fluorescence (AID 1108).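 Also: E7 fragment applied at 1 µg/mL in TBST for 1 h at 4 C; score combines spot fluorescence with its signal to noise ratio.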 The note with it: small-molecule microarray binding, fluorescence 635 nm; higher = more signal.
Test [12] is described as follows: modulators of HCV replicon luciferase signal, primary screen, HCV replication inhibitor project, Huh7 cells, luciferase reporter (AID 1109).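 Also: huh7 hepatoma cells harbouring a luciferase neomycin HCV replicon reporter; luciferase luminescence as measure of HCV replicon replication; test concentration not given here.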 The note with it: 48 h, higher = more signal. For orientation: In antiviral work, replicon cells carry a viral genome segment that copies itself.
Test [13] addresses Left-right determination factor 2 (Homo sapiens) (UniProt O00292). The test can be described thus: LEFTY2 binders on small-molecule microarrays, primary screen, biochemical, small-molecule microarray, 635 nm fluorescence scan (AID 1110). To be noted: LEFTY2 binding, higher = more signal.
Test [14] has as its target Calmodulin-1 (Homo sapiens) (UniProt P0DP23). The test can be described thus: CALM1 binders on microarrays, EGTA buffer, profiling panel, biochemical, small-molecule microarray, Cy5-labelled CALM1 (AID 1111).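 Also: labelled calmodulin applied in Tris saline Tween buffer holding calcium plus EGTA and DTT.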 To be noted: Cy5-CALM1 binding fluorescence, higher = more signal.
The target is the same in test [15]. The experiment in a line: calcium-bound CALM1 binders on microarrays, profiling panel, artefact control for SMM control-protein annotation, biochemical, small-molecule microarray, Cy5-labelled CALM1, plus calcium (AID 1112).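 Also: score merges spot fluorescence with signal to noise from triplicate slides.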 To be noted: Cy5-CALM1 binding fluorescence, higher = more signal.
Test [16] can be described thus: small-molecule microarray binders of probe aWnt5a, primary screen, biochemical, biotinylated probe, 635/667 nm fluorescence (AID 1113).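 Also: score merges 667 nm fluorescence intensity with signal-to-noise per printed feature.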 To be noted: higher = more signal.
Test [17] is described as follows: small-molecule microarray binders of probe aShh, primary screen, biochemical, biotinylated probe, 635/667 nm fluorescence (AID 1114).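 Also: probe is biotin-labelled aShh protein from a stem cell growth factor screen; measures binding of labelled protein to compounds printed on the slide; score merges feature fluorescence at 667 nm with signal-to-noise.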 The note with it: higher = more signal.
A short description of test [18]: small-molecule microarray binders of probe aNog, primary screen, biochemical, biotinylated probe, 635/667 nm fluorescence (AID 1115).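 Also: probe is biotinylated aNog protein used at 0.15 µg/mL for 1 h at 4 C; z-score combines 667 nm fluorescence of each spot with its signal to noise.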 To be noted: higher = more signal.
For test [19], the target named is Torsin-1A-interacting protein 1 (Homo sapiens) (UniProt Q5JTV8). The test can be described thus: LAP1 binders from COS7 cell lysate, primary screen, small-molecule microarray, 635/667 nm fluorescence (AID 1116). To be noted: COS7-hLAP1 lysate binding, 635 nm fluorescence, higher = more signal.
The target in test [20] is Alpha-bungarotoxin (Bungarus multicinctus) (UniProt P60615). The test can be described thus: alpha-bungarotoxin binders on microarray, profiling panel, artefact control for SMM control protein annotation, biochemical, small-molecule microarray, Alexa647 label, 635/667 nm fluorescence (AID 1117). The note with it: alpha-BTX-A647 binding fluorescence, higher = more signal.

Calls of active or inactive are those of the source.

Chain of Fibroblast growth factor 10 (Homo sapiens) (O15520 whole entry, looked up): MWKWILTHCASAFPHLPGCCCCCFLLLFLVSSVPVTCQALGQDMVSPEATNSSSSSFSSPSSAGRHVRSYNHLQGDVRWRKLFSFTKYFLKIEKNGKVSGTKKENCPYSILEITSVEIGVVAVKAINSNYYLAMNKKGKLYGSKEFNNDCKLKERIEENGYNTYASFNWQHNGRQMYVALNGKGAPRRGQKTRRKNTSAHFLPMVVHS
Chain of Epidermal growth factor receptor (Homo sapiens) (P00533 whole entry, looked up): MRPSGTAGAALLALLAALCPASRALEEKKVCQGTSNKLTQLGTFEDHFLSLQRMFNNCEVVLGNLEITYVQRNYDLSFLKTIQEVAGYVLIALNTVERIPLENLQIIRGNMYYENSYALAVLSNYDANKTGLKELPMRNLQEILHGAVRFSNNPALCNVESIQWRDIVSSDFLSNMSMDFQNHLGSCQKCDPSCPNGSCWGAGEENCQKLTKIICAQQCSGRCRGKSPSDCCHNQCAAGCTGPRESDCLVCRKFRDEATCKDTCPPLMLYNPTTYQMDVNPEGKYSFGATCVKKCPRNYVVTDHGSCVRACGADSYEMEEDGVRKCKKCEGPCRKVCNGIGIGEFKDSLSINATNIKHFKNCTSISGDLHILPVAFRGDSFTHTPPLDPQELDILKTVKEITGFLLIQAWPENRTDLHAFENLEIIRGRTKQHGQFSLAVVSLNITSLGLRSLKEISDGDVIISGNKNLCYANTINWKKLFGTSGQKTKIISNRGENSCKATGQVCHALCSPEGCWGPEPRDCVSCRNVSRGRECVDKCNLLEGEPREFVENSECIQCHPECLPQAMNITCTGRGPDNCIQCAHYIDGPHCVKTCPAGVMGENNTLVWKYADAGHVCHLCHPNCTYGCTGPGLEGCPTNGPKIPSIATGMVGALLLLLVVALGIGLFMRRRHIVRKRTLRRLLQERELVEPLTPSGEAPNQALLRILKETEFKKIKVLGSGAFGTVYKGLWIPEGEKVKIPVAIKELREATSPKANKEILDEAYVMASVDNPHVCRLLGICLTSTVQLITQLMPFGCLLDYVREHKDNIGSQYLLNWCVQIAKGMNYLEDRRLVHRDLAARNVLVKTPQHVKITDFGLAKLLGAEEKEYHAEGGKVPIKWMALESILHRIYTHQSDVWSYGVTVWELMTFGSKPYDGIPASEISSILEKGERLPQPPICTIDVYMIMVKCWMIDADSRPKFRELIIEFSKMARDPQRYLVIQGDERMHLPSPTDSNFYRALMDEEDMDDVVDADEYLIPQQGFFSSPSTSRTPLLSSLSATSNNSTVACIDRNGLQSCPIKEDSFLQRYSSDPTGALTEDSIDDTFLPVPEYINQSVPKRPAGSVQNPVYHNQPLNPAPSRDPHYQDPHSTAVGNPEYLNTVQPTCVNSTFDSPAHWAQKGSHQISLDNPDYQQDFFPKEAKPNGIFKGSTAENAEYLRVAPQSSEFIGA
Chain of Left-right determination factor 2 (Homo sapiens) (O00292 whole entry, looked up): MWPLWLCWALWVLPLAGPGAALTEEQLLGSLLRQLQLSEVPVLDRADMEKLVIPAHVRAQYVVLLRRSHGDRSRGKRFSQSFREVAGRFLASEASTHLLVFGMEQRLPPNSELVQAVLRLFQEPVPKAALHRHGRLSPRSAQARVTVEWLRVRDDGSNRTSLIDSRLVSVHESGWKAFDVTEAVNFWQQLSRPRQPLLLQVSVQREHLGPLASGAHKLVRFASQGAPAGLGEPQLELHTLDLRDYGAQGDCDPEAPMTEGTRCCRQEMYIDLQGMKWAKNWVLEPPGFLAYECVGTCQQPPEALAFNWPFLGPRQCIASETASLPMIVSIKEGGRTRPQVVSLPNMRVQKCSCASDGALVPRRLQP
Chain of Follistatin-related protein 3 (Homo sapiens) (O95633 whole entry, looked up): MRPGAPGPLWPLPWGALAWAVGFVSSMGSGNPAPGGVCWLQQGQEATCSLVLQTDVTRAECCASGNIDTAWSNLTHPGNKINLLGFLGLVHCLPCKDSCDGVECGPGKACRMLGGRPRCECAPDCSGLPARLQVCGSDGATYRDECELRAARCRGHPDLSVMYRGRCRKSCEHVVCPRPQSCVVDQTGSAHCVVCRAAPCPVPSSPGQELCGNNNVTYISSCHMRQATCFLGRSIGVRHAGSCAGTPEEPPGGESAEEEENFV
Chain of Torsin-1A-interacting protein 1 (Homo sapiens) (Q5JTV8 whole entry, looked up): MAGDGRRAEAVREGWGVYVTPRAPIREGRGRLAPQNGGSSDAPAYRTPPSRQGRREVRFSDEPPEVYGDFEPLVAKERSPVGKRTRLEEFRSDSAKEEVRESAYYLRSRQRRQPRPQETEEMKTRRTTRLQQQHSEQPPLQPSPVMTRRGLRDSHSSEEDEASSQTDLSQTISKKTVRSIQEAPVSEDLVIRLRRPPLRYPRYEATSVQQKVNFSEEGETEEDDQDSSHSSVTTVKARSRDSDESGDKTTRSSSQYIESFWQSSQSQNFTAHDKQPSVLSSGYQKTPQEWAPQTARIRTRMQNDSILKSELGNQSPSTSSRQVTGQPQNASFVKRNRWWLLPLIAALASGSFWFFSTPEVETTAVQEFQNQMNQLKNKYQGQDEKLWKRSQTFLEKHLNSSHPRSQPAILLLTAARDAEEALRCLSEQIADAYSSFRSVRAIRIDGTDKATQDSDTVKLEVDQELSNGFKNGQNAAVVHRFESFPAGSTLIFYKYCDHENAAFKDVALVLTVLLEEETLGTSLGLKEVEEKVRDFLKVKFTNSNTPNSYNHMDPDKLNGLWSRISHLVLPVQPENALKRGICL
Chain of Dickkopf-related protein 1 (Homo sapiens) (O94907 whole entry, looked up): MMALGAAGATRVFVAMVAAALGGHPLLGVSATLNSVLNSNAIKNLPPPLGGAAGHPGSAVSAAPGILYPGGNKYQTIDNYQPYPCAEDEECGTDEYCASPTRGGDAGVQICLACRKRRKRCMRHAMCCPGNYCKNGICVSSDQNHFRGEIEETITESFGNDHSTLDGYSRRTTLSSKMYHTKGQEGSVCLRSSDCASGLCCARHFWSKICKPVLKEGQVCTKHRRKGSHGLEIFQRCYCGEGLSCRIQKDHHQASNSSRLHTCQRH
Chain of Alpha-bungarotoxin (Bungarus multicinctus) (P60615 whole entry, looked up): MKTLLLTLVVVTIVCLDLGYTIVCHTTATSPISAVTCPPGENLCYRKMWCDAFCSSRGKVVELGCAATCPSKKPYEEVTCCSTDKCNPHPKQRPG

In the case of `CCOC(=O)[C@H](Cc1ccccc1)NC(=O)CCC1CC(OC(=O)NCc2cccc3ccccc23)CC2(CCCC(COC(=O)NCc3ccc4c(c3)OCO4)O2)O1` (stereo not given in full), the composite z-score in [1] was 0.216; in [2] it was -0.0102; in test [3], -0.343; in test [5] it was 0.587; in test [6] it was -0.0333; in [7], 0.179. Further, the composite z-score in test [8] was 0.224; in test [9] it was 0.141; in test [10], 0.325; in test [11], 0.524; in test [13], 0.284; in [14], -0.29. The composite z-score in [15] was -0.457; in test [16], -0.104; in test [17], 0.214; in test [18], -0.299; in test [19], 0.629; in test [20], -0.382. The results for the z-score in [4] and in [12] were 0.277 (inactive) and 1.08, respectively.
On to `COC(=O)[C@H](C)NC(=O)CCC1CC(OC(=O)NCc2ccc3c(c2)OCO3)CC2(CCCC(COC(=O)NCCC(C)C)O2)O1` (stereo not given in full), for which the composite z-score in test [1] is 0.624; in test [2], -0.076; in [3] it was -0.434; in [5] it was 0.412; in [6], 0.69; in test [7] it was 0.0295. The composite z-score in test [8] is 0.505; in test [9], 0.205; in [10], -2.25; in [11], 1.37; in [13], 0.694; in [14] it was -0.107. The composite z-score is -0.682 in [15]; -0.0977 in [16]; -0.0553 in test [17]; -0.0047 in test [18]; 0.302 in test [19]; 1.48 in test [20]. The figures for the z-score in test [4] and in test [12] were 0.0265 (inactive) and -0.166, respectively.
`O=C1C=C[C@@H](O)[C@@H]2[C@@H]3C(=O)N(C4CCCCC4)C(=O)[C@@H]3CC[C@@H]12`: the composite z-score in test [1] was 0.252; in test [2] it was -0.0259; in test [3], -0.369; in [5] it was 1.07; in test [6], 0.708; in test [7], 0.378. The composite z-score was 0.797 in [8]; 0.844 in test [9]; 0.234 in test [10]; 0.502 in test [11]; 0.71 in test [13]; -0.0865 in test [14]. Also, the composite z-score is -0.713 in [15]; -0.0459 in test [16]; -0.0793 in test [17]; -0.158 in test [18]; 0.191 in test [19]; 0.518 in test [20]. For the same compound, the z-score in [4] is 2.14 (inactive); in [12], -4.18.
As to `COC(=O)[C@@H]1CC[C@H](C)[C@@H](c2ccc(C)cc2)N1C(=O)c1ccc(C=NOC[C@@H](O)[C@H]2O[C@@H]3OC(C)(C)O[C@@H]3[C@H]2O)cc1`, the composite z-score is 0.402 in test [1]; 0.0861 in test [2]; -0.357 in test [3]; 0.696 in test [5]; 0.479 in test [6]; 0.54 in [7]. For the same compound, the composite z-score in test [8] stood at 0.543; in [9] it was 0.595; in test [10], 0.101; in test [11] it was 1.15; in test [13], 0.414; in test [14], 0.504. The composite z-score was -0.12 in [15]; -0.117 in test [16]; -0.0709 in test [17]; -0.168 in test [18]; 0.555 in test [19]; 0.776 in test [20]. Further, the z-score was 0.569 (inactive) in test [4] and -0.447 in [12].
As to `COc1ccc(O[C@H]2C=C[C@@H](c3ccccc3)O[C@@H]2CON=C(C)CCN2CCCc3nc(C)c(C)cc32)cc1`, the composite z-score in test [1] was 0.625; in test [2], -0.325; in [3], -0.156; in test [5], 0.735; in test [6], 0.73; in test [7] it was 0.227. The composite z-score stood at 0.616 in [8]; 0.552 in [9]; 0.917 in test [10]; 1.09 in test [11]; 0.597 in test [13]; 0.284 in test [14]. In addition, the composite z-score was -0.425 in [15]; -0.0869 in test [16]; -0.0769 in [17]; -0.158 in test [18]; 0.358 in test [19]; 0.651 in test [20]. Besides, the z-score in test [4] was -0.204 (inactive); in test [12] it was -2.04.
For the compound `C=CC[C@@H]1C=C[C@H](ON=C(C)CCN2CCCCc3nc(C)c(C)cc32)[C@@H](CO)O1`, the composite z-score in test [1] is 1.14; in test [2] it was -0.406; in test [3], -0.804; in test [5], 0.497; in test [6], 1.29; in test [7], 1.51. The composite z-score is 1.43 in test [8]; 1.63 in test [9]; 1.5 in [10]; 0.322 in [11]; 1.25 in [13]; -0.937 in test [14]. For the same compound, the composite z-score in test [15] is -1.72; in test [16] it was -0.0276; in test [17] it was 0.0684; in test [18] it was -0.444; in test [19], 0.533; in test [20], -0.102. For the same compound, the z-score in test [4] was -0.102 (inactive); in [12] it was -0.197.

Source of the values: PubChem BioAssay.
